Test results from PubChem BioAssay.
The source made the active and inactive calls.

Tests used:
[1] = compounds binding Alexa647 anti-His antibody – biochemical, small-molecule microarray, 635 nm fluorescence, artefact control for SMM control protein annotation, primary screen (AID 1128); settings: higher = more signal;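 note: score merges feature fluorescence with signal-to-noise for each printed compound spot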
[2] = tested on: Human papillomavirus type 1a E7 protein (residues 1-88); test: HPV1a E7 small-molecule binders, primary screen, biochemical, small-molecule microarray, residues 1-88, 635 nm (AID 1129); settings: small-molecule microarray binding, fluorescence 635 nm; higher = more signal
[3] = target: Focal adhesion kinase 1 (Homo sapiens) (UniProt Q05397); test: PTK2 protein binding on printed compound slides – biochemical, small-molecule microarray, 635/667 nm fluorescence, BSA, DTT, primary screen (AID 1130); settings: 635 nm fluorescence, higher = more signal;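 note: composite of spot emission at 667 nm and signal to noise over triplicate slides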
[4] = tested on: Fibrinogen (Alexa647-labelled); test: Alexa647-fibrinogen binding to printed small molecules – biochemical, small-molecule microarray, 635/667 nm fluorescence, artefact control for SMM control-protein annotation, profiling panel (AID 1131); settings: fibrinogen-A647 binding fluorescence, higher = more signal;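 note: z-score merges 667 nm fluorescence with per-spot signal-to-noise over triplicate slides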
[5] = target: Follistatin (Homo sapiens) (UniProt P19883); test: FST protein binding to printed compounds – biochemical, small-molecule microarray, 635/667 nm fluorescence, primary screen (AID 1132); settings: 635 nm fluorescence, higher = more signal
[6] = target: Fibroblast growth factor 2 (Homo sapiens) (UniProt P09038); test: basic fibroblast growth factor binding to printed compounds – biochemical, small-molecule microarray, 635/667 nm fluorescence, primary screen (AID 1133); settings: FGF2, fluorescence 635/667, higher = more signal
[7] = JC-1 mitochondrial potential readout, lung cancer cells – cell-based, A549, JC-1 fluorescence, basal, 24 h, 100 nL, profiling panel (AID 1138); settings: higher = more signal;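 note: A549 lung adenocarcinoma cells under basal conditions with no added stimulus; test concentration not given here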
Lefty1 = Lefty1 protein binding to printed compounds – biochemical, small-molecule microarray, 635/667 nm fluorescence, primary screen (AID 1139); settings: fluorescence 635/667, higher = more signal
[8] = tested on: wheat germ agglutinin (Triticum aestivum), Alexa647-labelled; test: Alexa647-WGA lectin binding to printed small molecules – biochemical, small-molecule microarray, 635/667 nm fluorescence, artefact control for SMM control-protein annotation, profiling panel (AID 1140); settings: WGA-A647 binding, 635 nm fluorescence, higher = more signal;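 note: score merges 667 nm feature emission with signal to noise over triplicate slides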
[9] = target: Luciferin 4-monooxygenase (Photinus pyralis) (UniProt P08659); test: inhibition of purified Photinus pyralis luciferase – biochemical, luminescence, purified enzyme, 2006 set, primary screen (AID 1141); settings: purified firefly luciferase, SteadyGlo luminescence, 30 min; higher = more signal, called active from +8 up or from −8 down;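 note: cell-free assay with purified firefly luciferase at 100 ng per well in PBS; test concentration not given here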
Sequence of Luciferin 4-monooxygenase (Photinus pyralis) (P08659 whole entry, looked up): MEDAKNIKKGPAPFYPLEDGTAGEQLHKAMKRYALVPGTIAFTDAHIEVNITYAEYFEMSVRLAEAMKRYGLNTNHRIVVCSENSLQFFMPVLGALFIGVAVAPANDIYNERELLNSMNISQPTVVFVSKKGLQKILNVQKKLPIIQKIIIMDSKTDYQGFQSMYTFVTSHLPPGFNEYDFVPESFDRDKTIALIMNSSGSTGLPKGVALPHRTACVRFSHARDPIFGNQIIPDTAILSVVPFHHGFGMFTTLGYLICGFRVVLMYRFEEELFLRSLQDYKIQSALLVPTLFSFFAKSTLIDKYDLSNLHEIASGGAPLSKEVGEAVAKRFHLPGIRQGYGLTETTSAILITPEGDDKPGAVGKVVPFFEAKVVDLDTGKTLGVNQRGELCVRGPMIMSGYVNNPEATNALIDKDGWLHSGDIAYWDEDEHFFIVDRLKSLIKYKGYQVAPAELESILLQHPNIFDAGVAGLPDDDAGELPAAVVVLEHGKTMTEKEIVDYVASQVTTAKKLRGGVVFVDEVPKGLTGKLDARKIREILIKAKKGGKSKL

Sequence of Fibroblast growth factor 2 (Homo sapiens) (P09038 whole entry, looked up): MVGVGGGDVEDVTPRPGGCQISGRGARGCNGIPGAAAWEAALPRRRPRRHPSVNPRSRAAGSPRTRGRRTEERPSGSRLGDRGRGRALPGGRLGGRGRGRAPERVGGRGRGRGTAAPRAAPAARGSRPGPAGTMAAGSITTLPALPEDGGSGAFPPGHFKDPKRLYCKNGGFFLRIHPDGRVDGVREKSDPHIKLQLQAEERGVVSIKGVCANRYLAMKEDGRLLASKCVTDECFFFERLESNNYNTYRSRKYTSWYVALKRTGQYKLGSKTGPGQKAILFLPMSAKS
Sequence of Focal adhesion kinase 1 (Homo sapiens) (Q05397 whole entry, looked up): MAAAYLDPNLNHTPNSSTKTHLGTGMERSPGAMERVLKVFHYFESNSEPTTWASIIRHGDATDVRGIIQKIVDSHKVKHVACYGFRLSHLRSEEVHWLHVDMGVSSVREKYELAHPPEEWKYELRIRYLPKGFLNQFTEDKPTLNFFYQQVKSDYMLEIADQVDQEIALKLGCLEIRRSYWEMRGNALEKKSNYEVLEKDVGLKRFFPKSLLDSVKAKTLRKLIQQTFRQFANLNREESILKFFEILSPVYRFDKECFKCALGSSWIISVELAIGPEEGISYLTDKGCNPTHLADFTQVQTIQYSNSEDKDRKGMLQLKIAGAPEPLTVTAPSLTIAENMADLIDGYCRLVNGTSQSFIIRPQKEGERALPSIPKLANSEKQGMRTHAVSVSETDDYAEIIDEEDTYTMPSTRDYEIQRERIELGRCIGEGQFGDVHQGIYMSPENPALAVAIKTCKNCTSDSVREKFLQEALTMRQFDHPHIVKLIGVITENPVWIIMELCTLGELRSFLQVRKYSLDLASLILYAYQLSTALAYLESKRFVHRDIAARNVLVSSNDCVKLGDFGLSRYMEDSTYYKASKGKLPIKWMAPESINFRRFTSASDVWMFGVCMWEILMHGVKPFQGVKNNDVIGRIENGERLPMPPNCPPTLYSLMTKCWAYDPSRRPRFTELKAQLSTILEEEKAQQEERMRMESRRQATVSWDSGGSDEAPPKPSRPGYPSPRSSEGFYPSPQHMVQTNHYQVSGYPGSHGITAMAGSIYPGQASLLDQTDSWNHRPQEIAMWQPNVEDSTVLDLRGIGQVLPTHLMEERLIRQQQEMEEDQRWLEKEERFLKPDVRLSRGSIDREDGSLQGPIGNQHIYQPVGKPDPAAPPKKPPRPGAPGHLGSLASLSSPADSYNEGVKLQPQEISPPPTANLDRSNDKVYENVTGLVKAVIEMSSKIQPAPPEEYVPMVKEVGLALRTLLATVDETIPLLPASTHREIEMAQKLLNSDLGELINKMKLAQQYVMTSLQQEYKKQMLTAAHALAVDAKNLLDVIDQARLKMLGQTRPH
Sequence of Follistatin (Homo sapiens) (P19883 whole entry, looked up): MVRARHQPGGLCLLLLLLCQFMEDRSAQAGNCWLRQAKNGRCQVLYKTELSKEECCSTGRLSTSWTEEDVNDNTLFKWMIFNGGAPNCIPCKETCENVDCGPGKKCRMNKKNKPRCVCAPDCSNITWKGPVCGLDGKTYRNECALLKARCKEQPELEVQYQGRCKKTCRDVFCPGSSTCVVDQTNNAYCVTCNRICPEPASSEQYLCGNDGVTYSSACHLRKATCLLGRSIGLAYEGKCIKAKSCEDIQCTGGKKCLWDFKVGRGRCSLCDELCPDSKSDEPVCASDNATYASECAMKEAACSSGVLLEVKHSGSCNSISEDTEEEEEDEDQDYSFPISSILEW

SMILES	composite z-score [1]	composite z-score [2]	composite z-score [3]	composite z-score [4]	composite z-score [5]	composite z-score [6]	z-score [7]	composite z-score (Lefty1)	composite z-score [8]	z-score [9]
O=C1O[C@H](c2ccccc2)[C@H](c2ccccc2)N2[C@H]1[C@@H](C(=O)N1CCCCCCC1)[C@]1(C(=O)Nc3ccc(C#CC4(O)CCCCCC4)cc31)[C@H]2c1ccc(O)cc1	0.821	1.22	1.75	0.545	1.4	1.37	0.706	1.27	0.757	-0.0026 (inactive)
O=C(N1CCOCC1)[C@@]1(CCS(=O)(=O)c2ccccc2)N=C(c2ccc(OCCCO)cc2)O[C@H]1c1ccccc1	3.23	1.25	0.919	1	1.25	0.162	0.584	-0.415	1.29	-0.0763 (inactive)
CC(C)CCC[C@@H](C)[C@H]1CC[C@@]2(C)C3=C(CC[C@]12C)[C@@]1(C)CC[C@H](OC(=O)c2ccccc2)C(C)(C)C1CC3 (stereo not given in full)	0.226	0.29	-0.0586	0.816	0.438	0.288	0.442	0.591	0.134	-0.0355 (inactive)
COc1ccc(CCNC(=O)[C@@]2(Cc3ccccc3I)c3ccccc3C(=O)N(Cc3ccccc3Cl)[C@H]2c2ccc(CO)cc2)cc1	0.0199	0.899	0.196	0.0632	0.0376	0.0031	0.311	-0.321	0.0638	-0.0513 (inactive)
Cc1ccccc1C(O)C1C=CC2C(=O)NC(=O)C2N1Nc1ccc(Cl)cc1Cl (stereo not given)	0.817	1.18	0.276	0.866	0.802	-0.344	-1.06	0.518	0.951	-1.08 (inactive)
O=c1cccc(-c2ccco2)o1	0.645	0.471	0.082	0.476	1.3	0.879	-0.262	1.02	0.138	0.405 (inactive)
[N-]=[N+]=NCc1ccccc1C[C@@]1(C(=O)N2CCCCC2)N=C(c2ccc(OCCCO)cc2)O[C@@H]1c1ccccc1CN=[N+]=[N-]	-0.174	1.18	0.457	1.02	0.913	0.74	0.342	-0.611	1.28	-0.57 (inactive)
COc1ccc([Si](C)(C)[C@H]2[C@H](CCO)O[C@@]3(C(=O)N(Cc4ccc(N5C(=O)c6ccccc6Oc6ccccc65)cc4)c4ccccc43)[C@@H]2C)cc1	-0.486	-0.76	-0.266	0.348	-1.14	-0.968	1.26	-0.865	0.0124	-0.652 (inactive)
COCCOC(=O)N1C(=O)[C@@]2(c3cc(C#CCC(C(=O)OC)C(=O)OC)ccc31)[C@H](C(=O)NC[C@H](O)c1ccccc1)[C@H]1C(=O)O[C@H](c3ccccc3)[C@H](c3ccccc3)N1[C@@H]2c1ccc(O)cc1	2.58	1.17	0.983	-0.6	0.22	0.501	-0.464	0.464	1.02	-0.296 (inactive)
O=C1N[C@@H](Cc2ccccc2)C(=O)N2[C@@H]1C[C@@H](C(=O)O)[C@H]2c1ccc(O)cc1	2.01	-0.219	-0.11	0.68	1.35	1.26	0.0945	1.58	0.828	-1.43 (inactive)
CC(C)C(=C=CC[C@@H](O)c1cccc(OCCO)c1)C[C@@H](O)COCc1ccccc1	0.292	0.158	-0.276	0.0013	0.844	0.34	1.6	0.318	0.866	-2.11 (inactive)
COCCOC(=O)N1C(=O)[C@@]2(c3cc(C#CC4=CCCCC4)ccc31)[C@H](C(=O)N1CCCCCCC1)[C@H]1C(=O)O[C@H](c3ccccc3)[C@H](c3ccccc3)N1[C@@H]2c1ccc(OCCO)cc1	0.119	1.13	0.605	0.806	1.23	0.426	-1.22	0.79	0.956	-0.866 (inactive)
CC(C)N1CC=CC23O[C@@H]4/C=C\CCCOC(=O)C4[C@H]2C(=O)N(CCCCCCO)[C@@H]3C1=O (stereo not given in full)	1.3	-0.808	0.0835	-1.38	-1.04	-1.2	1.49	-0.934	-0.724	-1.88 (inactive)
CN1C=C(C(=O)OCCS(C)(=O)=O)C(C(=O)OCCS(C)(=O)=O)=CC(c2ccc(CO)cc2)=CC1c1cccs1 (stereo not given)	1.48	0.577	0.0037	0.983	0.793	0.509	2.1	0.644	0.21	-1.63 (inactive)
O=C(CS)NCCCCCNC(=O)[C@@H]1C[C@@H]2C(=O)N[C@@H](Cc3ccccc3)C(=O)N2[C@@H]1c1cccc(OCCO)c1	0.768	1.24	0.334	0.284	1.39	1.6	0.296	0.4	0.288	-1.97 (inactive)
COc1cc(CO)cc(I)c1O[C@H]1C=C(C(=O)NCCO)C[C@@H](NCC2CCCCC2)[C@@H]1O	0.72	0.283	0.211	0.0646	0.521	0.566	-0.0493	0.302	0.672	0.734 (inactive)
[N-]=[N+]=Nc1ccccc1C[C@]1(C(=O)NCc2ccccc2)COC(c2ccc(OCCCO)cc2)=N1	1.39	1.2	0.467	0.963	1.16	0.17	1.85	0.556	1.14	-5.16 (inactive)
